PubChem BioAssay AID624351 (Southern Research Specialized Biocontainment Screening …, 2012)
In all, about 2,400 compounds went through this assay and about 1,400 (58%) were called active.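 Rule for the calls: active = inhibition of 30% or more at any tested dose; inconclusive = primary hits over the limit that were never retested; inactive = the rest.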 So high a share suggests a set chosen from earlier hits. The list shows a part of the results.

Assay: ADP Hunter readout inhibition without MgcRacGAP – biochemical, coupled enzyme counter-screen, artefact control for MgcRacGAP inhibitor project, dose response (AID 624351);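 note: signal is the ADP detection kit reading of free GDP without any GAP enzyme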
Settings: fluorescence, no MgcRacGAP; series mostly up to 80 µM

Structure (SMILES) | IC50
COc1ccccc1CNCC(=O)NCc1ccc(C)cc1 | inactive
Nc1n[nH]c(N)c1N=Nc1ccc2c(c1)OCO2 | 38 µM (active)
COc1cc(Sc2ccc(C)cc2)c(OC)cc1N | 22.5 µM (active)
Cc1cccc(CN2CCN(C(C)C(=O)NC(C)c3ccccc3)CC2)c1 (configuration not stated) | inactive
COc1cc(/C=N/NC(=O)CNC(=O)c2cccs2)ccc1O | 38.4 µM (active)
CCOC(=O)c1sc(/N=C/c2c(O)ccc3ccccc23)cc1C | 36 µM (active)
COc1ccc(/C=N/N2CCN(C)CC2)cc1O | 42.6 µM (active)
COc1cc(CNc2ccc(N3CCN(C(C)=O)CC3)cc2)ccc1OCc1ccccc1 | 13.4 µM (active)
Oc1ccc(-c2nccs2)cc1 | 31.4 µM (active)
CCn1nc(NS(=O)(=O)c2ccccc2[N+](=O)[O-])c2cc3ccc(C)cc3nc21 | inactive
COc1cccc2c1C(=O)c1c(O)c3c(c(O)c1C2=O)CC(O)(C(C)=NNC(=O)c1ccc(Cl)c(Cl)c1)CC3OC1CC(N)C(O)C(C)O1 (configuration not stated) | inactive
CCOC(=O)C1CCN(Cc2ccc(-c3ccccc3)cc2)CC1 | inactive
CN(C)CCNc1ccc2nnn3c4ccc(O)cc4c(=O)c1c23 | inactive
COc1cc(/C=N/NC(=O)c2nc(-c3ccccc3)n(-c3ccccc3)n2)ccc1O | 41.9 µM (active)
Cc1cc2[nH]c3c(c[n+](C)c4ccccc34)c2cc1C | inactive
CCc1ccc(O)c(N=Cc2cccc(C)c2O)c1 | 50.5 µM (active)
COc1ccc(C2NC(=O)C(C#N)=C(S)N2c2cccc(C)c2)cc1OC (configuration not stated) | inactive
O=C(CN1CCN(c2ccc(O)cc2)CC1)NC(=O)NCc1ccco1 | 54.7 µM (active)
Cc1ccc(Nc2c(-c3ccco3)nc3ccccn23)cc1 | inactive
CC(CN1CCN(Cc2ccccc2)CC1)c1ccccc1 (configuration not stated) | inactive
COc1cc(/C=N/NC(=O)c2cnccn2)ccc1O | 25.9 µM (active)
COc1ccc2cc(C(=O)Nc3ccc(O)cc3)sc(=O)c2c1OC | 24.8 µM (active)
CC(=O)N1CCN(c2ccc(N)cc2)CC1 | 13.5 µM (active)
O=C(N/N=C/c1ccc(O)c(O)c1)C1c2ccccc2Oc2ccccc21 | 51 µM (active)
COc1ccc(-c2cc3ccccc3n2CC(O)CN2CCCCC2)cc1 (configuration not stated) | inactive
Cc1[nH]n(-c2ccccc2)c(=O)c1/C=N/N(C)c1ccccc1 | 15 µM (active)

Structure (SMILES) | IC50
CCCCc1nc2ccccc2c(NC(=O)CN2CCN(C)CC2)c1CCC | inactive
COC(=O)c1ccc2c(c1)C(C)(C)C(/C=C/c1ccc(O)cc1)=[N+]2C | inactive
NC(CSS(=O)(=O)O)=NCCC12CC3CC(CC(O)(C3)C1)C2 | inactive
O=C(Nc1ccccc1)c1cccc(-c2nnc(-c3ccccc3)o2)c1 | inactive
CCOc1cc(/C=C2\C(=O)ON=C2c2ccccc2)cc(Br)c1O | inactive
COc1ccc(C(=O)Nc2ccc(N3CCCCCC3)cc2)cc1S(=O)(=O)N1CCOCC1 | inactive
CCN(CC)c1ccc(/C=N/N2CCN(Cc3ccccc3)CC2)cc1 | 75.1 µM (active)
Oc1ccccc1/C=N/n1c(-c2ccccc2)n[nH]c1=S | 71.4 µM (active)
COc1cc(/C=N/N2C(=O)c3ccccc3C2=O)ccc1O | 41.6 µM (active)
CCN1CCN(c2ccc(N=Cc3ccc(O)cc3O)cc2)CC1 | 38.2 µM (active)
C/C(=N\NC(=O)CSCc1ccccc1Cl)c1cc(O)ccc1O | 25.6 µM (active)
Cc1nc2ccc(-c3nc4ccc(N)cc4[nH]3)cc2[nH]1 | 58.5 µM (active)
COc1ccc(-c2nc(-c3ccc(O)cc3O)cs2)cc1OC | 55.4 µM (active)
COc1ccc(CNCc2cccc(OC)c2OC)cc1Br | inactive
COc1cc(/C=N/NC(=O)CN(Cc2ccccc2)S(=O)(=O)c2ccc3c(c2)OCCO3)ccc1O | 73 µM (active)
COc1ccc(CN2CCN(Cc3c[nH]c4ccccc34)CC2)c(OC)c1 | inactive
COc1cc(/C=C/C(=O)OCC(=O)NCCCc2ccccc2)ccc1O | 33.5 µM (active)
Cc1cc(-c2n[nH]c(=S)n2/N=C/c2sccc2C)n[nH]1 | 62.4 µM (active)
C=CCc1c(C)nc(-c2ccccc2)nc1Nc1ccc(O)cc1 | 41.3 µM (active)
CCOc1cc(/C=C2/NC(=O)N(Cc3ccccc3F)C2=O)ccc1O | 50 µM (active)
S=c1[nH]nc(-c2ccncc2)n1/N=C/c1ccccc1 | 39.6 µM (active)
Cc1cc(-c2ccccc2)nc2c(Br)c(=O)[nH]n12 | inactive
COc1ccc(S(=O)(=O)/N=C2\C=C(Nc3ccc(O)cc3)C(=O)c3ccccc32)cc1 | 52 µM (active)
COc1ccc(CN2CCC(N3CC(C)OC(C)C3)CC2)c(OC)c1OC (configuration not stated) | inactive
Cc1cc(=O)[nH]c2c(N=Nc3ccc(O)cc3)c(N)nn12 | 13.2 µM (active)
CN(C)c1ccc(N=c2sc3ccccc3n2C)cc1 | 26.7 µM (active)
